Assay outcomes (PubChem)
IL-1B inflam inh: inflammasome signaling inhibition, IL-1 beta readout; AID 743279; THP-1 LPS/ATP IL-1B secretion, AlphaLISA, 16 h; hits give low values; 360,000 compounds, 4.7% hits; activity change, % at 57.5 µM; in the data active means activity change below about -50%; inconclusive means mostly about -30% to -49%; further: on the % scale 0 is the no-effect control and ±100 the full control effect
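THP-1 cells pretreated 1 hr with compounds (up to 57.5 uM final), then stimulated with LPS (250 ng/mL final) plus ATP (1.25 mM final); secreted IL-1B measured by AlphaLISA after 16 hr, decreased signal indicating inhibition.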
DT40 TDP1 no CPT: qHTS for Inhibitors of human tyrosyl-DNA phosphodiesterase 1 (TDP1): qHTS in cells in absence of CPT | 420,000 compounds, 15% hits | Potency, µM (top dose mostly 46.2 µM), for inactives: top-dose activity change, negative = growth inhibition, most hits filed as inhibitors | AID 686978, 2013 | DT40 Tdp1-/- hTDP1 cells, no CPT, ATP luminescence, 48 h; further: potency means the concentration at half of the fitted maximal effect; on the % scale 0 is the no-effect control and ±100 the full control effect; nearly all actives have a fitted effect of over 55% in size
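Growth of hTDP1-complemented DT40 Tdp1-knockout cells is measured by ATP luminescence after at least 48 hr compound exposure at 37 °C, with DMSO substituting for the 20 nM CPT used in the parallel screen.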
HepG2 tox: counter-screen for TGF-b inhibitors: cytotoxicity in HepG2 cells; HepG2 CAGA-GFP viability, ATP luminescence, 18 h; Potency, µM (top dose mostly 46.1 µM), without a hit: at the top dose activity change, negative = cytotoxicity, hits mostly cytotoxic; 410,000 compounds, 0.76% hits; AID 588856; further: potency means the concentration at half of the fitted maximal effect
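CellTiter-Glo luminescence gave cytotoxicity after 18 hours at 37 degrees C. The cells were HepG2 CAGA-GFP in 1% FBS DMEM, stimulated with 500 pg/mL TGF-beta after compound addition. %Activity was normalised to no-cell wells (complete cell-killing) and DMSO (no toxicity), and curves were fitted and classified.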
TDP1 block: inhibitors of human tyrosyl-DNA phosphodiesterase TDP1 | Q9NUW8 | recombinant TDP1, AlphaScreen DNA substrate cleavage | Potency, µM (doses to about 130 µM), without a hit: top-dose activity change, negative = inhibition, hits mostly inhibitors | 350,000 compounds, 0.28% hits; further: potency means the concentration at half of the fitted maximal effect; on the % scale 0 is the no-effect control and ±100 the full control effect; nearly all actives have a fitted effect of over 40% in size
Target sequence (Q9NUW8 whole entry, looked up): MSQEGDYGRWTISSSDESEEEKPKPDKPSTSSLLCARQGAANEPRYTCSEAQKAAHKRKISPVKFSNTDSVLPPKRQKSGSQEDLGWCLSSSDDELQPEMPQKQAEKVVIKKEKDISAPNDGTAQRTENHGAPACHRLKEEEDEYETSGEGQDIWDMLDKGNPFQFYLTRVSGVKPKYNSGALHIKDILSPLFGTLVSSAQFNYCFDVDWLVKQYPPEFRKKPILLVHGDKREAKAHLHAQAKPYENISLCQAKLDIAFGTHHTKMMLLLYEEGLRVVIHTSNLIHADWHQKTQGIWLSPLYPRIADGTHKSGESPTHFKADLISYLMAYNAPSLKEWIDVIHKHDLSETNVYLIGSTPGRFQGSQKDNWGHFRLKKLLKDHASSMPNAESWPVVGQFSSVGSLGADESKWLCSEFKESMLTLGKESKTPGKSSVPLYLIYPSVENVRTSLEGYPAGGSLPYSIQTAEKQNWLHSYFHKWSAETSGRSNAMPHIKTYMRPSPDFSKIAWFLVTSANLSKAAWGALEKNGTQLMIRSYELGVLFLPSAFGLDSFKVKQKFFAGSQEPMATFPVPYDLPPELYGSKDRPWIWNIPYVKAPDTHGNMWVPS
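Enzyme-compound mixtures sat 15 min at room temperature, followed by a 5 min reaction with 15 nM final substrate and 10 min with AlphaScreen beads. Recombinant human Tdp1 was used at 1 nM final.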
TGFb inhibitor: TGF-b pathway inhibition; HepG2 CAGA-GFP TGF-b/SMAD3 reporter, GFP fluorescence, 18 h; TGF-beta stimulated, 500 pg/mL final; 410,000 compounds, 1.2% hits; Potency, µM (titrated, usually from 46.1 µM), without a hit: top-dose activity, negative = inhibition, most hits filed as inhibitors; further: potency means the concentration at half of the fitted maximal effect; on the % scale 0 is the no-effect control and ±100 the full control effect; nearly all actives have a fitted effect of over 65% in size
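HEPG2 CAGA-GFP cells (1000/well, DMEM with 1% FBS) were pre-incubated 2 h at 37 degrees C, given compound by pin tool, then stimulated with TGF-beta at 500 pg/mL final for 18 h before per-cell GFP fluorescence imaging.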
TDP1 cell CPT: growth inhibition of DT40 Tdp1-/-;hTDP1 cells with camptothecin (screen for TDP1 inhibitors) | chicken DT40 Tdp1-/-;hTDP1 cells + 20 nM CPT, ATP luminescence, 48 h | 420,000 compounds, 12% hits | Potency, µM (doses to about 46.2 µM), for inactives: at the highest dose activity change, negative = growth inhibition, usual class: inhibitors; further: potency means the concentration at half of the fitted maximal effect; on the % scale 0 is the no-effect control and ±100 the full control effect; nearly all actives have a fitted effect of over 55% in size
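Cell growth measured by CellTiter-Glo luminescence after a minimum 48 h, 37 C compound exposure with 20 nM CPT in Tdp1-knockout DT40 cells stably expressing hTDP1, seeded 400/well; qHTS titration format.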
An asterisk follows results filed as active; i = inactive; ? = inconclusive; · = not tested or not shown; ! = not confirmed by another sample; [ ] = remark or other dose. Only some compounds are listed: those with a hit (about 18% of all), similar ones and a draw of the others. Unless noted, the call rests on the fitted dose curve; in most records, active means well fitted curve in the direction sought with a large enough effect; inconclusive means small, poorly fitted or top-dose-only effect, or another doubt; inactive means no such curve, though single readings can be large; an effect the other way counts as inactive or inconclusive.

SMILES	IL-1B inflam inh	DT40 TDP1 no CPT	HepG2 tox	TDP1 block	TGFb inhibitor	TDP1 cell CPT
CCOc1ccc(C(=O)N2CCC(c3nnc(-c4ccccc4OC)o3)CC2)cc1	·	?	1.9%	-1.3%	-21.9%	?
CCCCCc1c(-c2ccc(F)cc2)ncn1CCc1ccccc1OC	-50.8*	18.4µM*	·	·	·	9.2µM*
CN(C)S(=O)(=O)c1ccc2oc(SCC(=O)c3c(N)n(C4CC4)c(=O)[nH]c3=O)nc2c1	21.9	4.11µM*	-4.7%	-1.2%	12.9%	-8.2%
CCCCCCCCCCS(=O)(=O)N/N=C/c1ccc(O)cc1	?	?	-94.2%	0.0%	12.6µM*	16.4µM*
CC1Cc2ccccc2N1S(=O)(=O)c1cccc(C(=O)NCc2ccccn2)c1 (stereo not drawn)	10.2	?	20µM*	0.0%[56.1 µM]	?	?
Cc1ccc(CCNC(=O)CCCn2c(=O)c3cccn3c3ccc(F)cc32)cc1	·	16.4µM*	-13.7%	-5.2%	?	?
N#CCC(=O)Nc1ccc(C(=O)NNC(=O)CCN2CCN(c3ccccc3)CC2)cc1	3.4	10.2%	2.5%	-0.5%[56.1 µM]	12.1%	-1.0%
COc1ccc(NC(=O)C2(C)Cc3c(-c4ccc5c(c4)OCO5)ccnc3O2)cc1OC (stereo not drawn)	2.0	?	5.4%	·	58.1%	?
Cc1nn(C(C)C(=O)N2CCCCC2)c(=O)c2c1sc1ccccc12 (stereo not drawn)	7.1	20.6µM*	4.9%	5.1%	-8.5%	?
COc1ccc(COC(=O)Nc2cn(C)nc2C(F)(F)F)cc1	23.9	0.2%	-2.1%	4.3%	-7.0%	-5.8%
O=C(COc1ccc(Br)cc1)N(CCO)CCO	13.8	11.6%	-29.4%	-2.4%	-21.4%	5.2%
Cc1cc(C)c(NC(=O)CN(C2CCCCC2)C2CCCCC2)c(C)c1	-3.8	16.4µM*	6.7%	2.0%	1.9%	23.1µM*
COc1ccc2c(/C=C/c3cc[n+](C)cc3)c[nH]c2c1	26.1	7.31µM*	-34.5%	·	10.4%	9.2µM*
CCn1c(SCC(=O)Nc2oc(-c3ccccc3)c(-c3ccccc3)c2C#N)nnc1-c1ccco1	-14.0	-29.5%	-5.4%	10.5%	?	?
CCc1ccc(NC(=O)C/C(C)=N/NC(=O)COc2ccc(C)cc2Br)cc1	2.2	-0.8%	-31.9%	·	?	1.0%
CN1C(=O)/C(=N/OC(=O)c2ccccc2)c2ccccc21	0.0	11.6µM*	-11.6%	5.9%	-14.7%	7.31µM*
CN(C)CCNCc1ccc(OC2CCCC2)cc1	0.0	?	0.0%	0.5%	6.2%	?
COc1ccccc1N(C(=O)c1ccncc1)c1nc(-c2ccc([N+](=O)[O-])cc2)cs1	0.0	16.4µM*	7.8%	8.2%	-24.8%	16.4µM*
CCN(Cc1cccc(S(=O)(=O)O)c1)c1ccc(C(=C2C=CC(=[N+](CC)Cc3cccc(S(=O)(=O)O)c3)C=C2)c2ccccc2S(=O)(=O)[O-])cc1	·	12.6µM*	-18.6%	·	-3.2%	2µM*
O=C(NCC(c1ccc(F)cc1)N1CCOCC1)c1cccc(Br)c1 (stereo not drawn)	?	?	1.3%	4.2%	-12.0%	?
COc1ccc(/C=N/Nc2nc(N3CCCC3)nc(N3CCCC3)n2)cc1O	10.1	?	-25.9%	3.9%	3.6%	-21.6%
CSc1oc(-c2ccc(F)cc2)nc1S(=O)(=O)c1ccc(Br)cc1	·	?	0.0%	-2.9%	-0.2%	?
Cc1ccc(Cl)cc1N1CCN(Cc2nnc(-c3ccc4c(c3)OCO4)o2)CC1	·	?	-1.0%	0.0%[12.3 µM]	0.0%	?
Cc1ccc(COC(=O)c2cc(S(=O)(=O)N3CCCCC3)ccc2N2CCOCC2)cc1	-16.1	25.9µM*	7.1%	-3.3%	?	?
O=C1CCC([N+](=O)[O-])C(c2ccccc2C(F)(F)F)N1 (stereo not drawn)	11.6	-0.8%	-6.0%	·	3.3%	-2.0%
SMILES	IL-1B inflam inh	DT40 TDP1 no CPT	HepG2 tox	TDP1 block	TGFb inhibitor	TDP1 cell CPT
C=CCOCCn1[nH]c2ccccc2c1=O	20.8	-10.7%	0.8%	-2.1%	1.3%	-9.7%
CC(=O)N(c1ccccc1C)S(=O)(=O)c1ccc(Cl)cc1	63.0	-14.8%	-26.4%	-7.7%	-6.3%	?
CCN1CCN(c2ccc(Cl)cc2NC(=O)c2ccco2)CC1	-62.4*	?	-18.6%	-1.6%[56.1 µM]	18.6%	?
Cc1cc(C(=O)N2CCN(c3ccccc3)CC2)c2c(C)nn(-c3cccc(F)c3)c2n1	·	16.4µM*	1.2%	-2.1%	13.6%	?
Cc1ccc(S(=O)(=O)Oc2cccc([N+](=O)[O-])c2)cc1	-18.8	?	-14.1%	·	-19.1%	10.3µM*
CC(C)(C)OC(=O)N1CCC(c2c(C(=O)NCc3ccc4c(c3)OCO4)cnn2-c2ccccc2Cl)CC1	·	?	-34.9%	3.2%	?	?
O=C(OCc1nnc(-c2ccccc2)o1)c1cc(S(=O)(=O)N2CCOCC2)c(Cl)cc1Cl	-101.2*	7.31µM*	-56.5%	-4.8%	8.1%	20.6µM*
O=C(NCC(c1cccnc1)N1CCc2ccccc21)c1cccc(F)c1 (stereo not drawn)	·	20.6µM*	-22.0%	3.9%	?	14.6µM*
Cn1nc(C(=O)Nc2ccccc2C#N)c2c1-c1ccccc1SC2	·	21.6%	-14.4%	11.4%	-0.2%	-15.0%
CCCCNC(=O)C1(C)CCCCN1Cc1ccc(-c2ccccc2)cc1 (stereo not drawn)	16.3	8.2µM*	-5.2%	·	-19.5%	13µM*
COc1ccc2c(=O)cc(-c3ccccc3F)oc2c1	-60.7*	20.6µM*	-56.5%	2.6%	7.4%	?
CCc1nc(SCC(=O)N2CCc3cc(OC)c(OC)cc3C2)c(C#N)cc1C	-1.2	?	-21.6%	·	-2.6%	?
O=C1CN(C(=O)c2cccc(Br)c2)C(c2ccccc2)c2cc(Cl)ccc2N1 (stereo not drawn)	·	?	-49.4%	4.7%	?	5.17µM*
CCn1c(=O)c2cc(C(=O)N3CCN(c4cccc(Cl)c4)CC3)sc2c2ccccc21	·	23.1µM*	20.9%	4.6%	?	14.6µM*
CCOc1ccc(Br)cc1S(=O)(=O)NCC(c1ccc(OC)cc1)N1CCOCC1 (stereo not drawn)	-9.5	?	-78.2%	·	9.1%	?
